Most compounds without a hit are left out; they make up all but 4.3% or so of the library.
KKLEB tox: cytotoxicity in KKLEB CF airway cells, primary screen, cytotoxicity control for CF NF-kB inhibitor project, cell-based, uHTS, fluorescence assay plates; KKLEB CF airway cells viability, ATPlite luminescence, overnight; hits give low values; cells stimulated with P. aeruginosa culture filtrate; activity change (cytotoxicity), % at 5 µM; 360,000 compounds, 0.36% hits;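 active = corrected activity change at or below -50% at 5 µM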
HIF-2a inh: HIF-2a reporter inhibitors, primary screen, luminescence, 786-0 RCC cells; inhibition, % at 18.8 µM; 786-0 RCC cells HIF-2a reporter, luciferase luminescence, overnight; 360,000 compounds, 0.72% hits; AID 624352, 2012;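 active = inhibition of the luminescence signal of 40% or more relative to plate controls, in a single-dose primary screen at 18.75 µM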
Peg3 prom inh: Peg3 promoter-driven luciferase inhibitors, primary screen, cell-based, HeLa, luciferase luminescence; HeLa PEG-Prom luciferase reporter, overnight; inhibition, % at 20 µM; 360,000 compounds, 1.7% hits;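 active = inhibition of at least 50% at 20 µM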
CHOP inh: inhibitors of CHOP promoter induction, primary screen, cell-based, unfolded protein response, luciferase reporter. inhibition, % at 10 µM. AID 2732, 2010. 220,000 compounds, 3.8% hits. CHO-K1 CHOP-promoter luciferase, tunicamycin-induced, 15-18 h;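 active = compounds that reduced the stress-induced luciferase reporter signal by more than about 70% of percent inhibition, limit read from the data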;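 also: 0% = tunicamycin plus vehicle and 100% = wells without tunicamycin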
CF NFkB block: inhibitors of PAF-induced NF-kB signaling, primary screen, cell-based, GFP fluorescence, uHTS. KKLEB NF-kB-GFP reporter, GFP fluorescence overnight. inhibition, % at 5 µM. 360,000 compounds, 0.86% hits. AID 588850, 2011;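 active = at least 50% inhibition at 5 µM, scaled per plate between neutral and stimulator controls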;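 also: PAF is a Pseudomonas aeruginosa culture filtrate used as stimulus; plate controls were PAF-stimulated DMSO wells for no effect and unstimulated DMSO wells for full effect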
MITF TRPM1 inh: inhibitors of MITF-dependent TRPM1 promoter reporter, primary screen, cell-based, SK-MEL-5, single point, luciferase; inhibition, % at 12.5 µM; AID 488899, 2010; 330,000 compounds, 0.83% hits; SK-MEL-5 TRPM1 promoter luciferase, 24 h;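 active = mean inhibition across replicates of 60% or more, whatever share of single replicates reaches that level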
CHOP confirm: retest of CHOP induction inhibitors, confirmation, cell-based; shares compounds with CHOP inh; CHO-CHOP promoter luciferase reporter, tunicamycin-induced, luminescence; inhibition, % at 10 µM; 2,100 compounds, 45% hits; AID 504437, 2011;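 active = mean of three repeat readings of reporter signal inhibition above a set limit, cut at about 70% in these data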;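 also: 0% = tunicamycin plus vehicle and 100% = wells lacking tunicamycin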
Active calls of the source: *; x = no result shown.

SMILES | KKLEB tox | HIF-2a inh | Peg3 prom inh | CHOP inh | CF NFkB block | MITF TRPM1 inh | CHOP confirm
CN(CC(=O)Nc1c(Cl)cccc1Cl)C(=O)CCNS(=O)(=O)c1ccccc1C(F)(F)F | -4 | 13 | 12 | x | -1 | -2 | x
COc1ccc(-c2[nH]ncc2Oc2ccccc2OC)c(O)c1 | 0 | 4 | 9 | 55 | 2 | 2 | x
O=C(CCCN1C(=O)/C(=C/c2cccs2)SC1=S)Nc1ccc(C(=O)O)cc1 | 9 | 6 | 13 | 23 | -7 | -2 | x
CC(=O)c1ccc(NS(=O)(=O)c2cccc(C(=O)Nc3ccccc3C(=O)O)c2)cc1 | -3 | 5 | 12 | x | -6 | -15 | x
CCC(C)(C)NC(=O)C(c1cccn1C)N(C(=O)Cn1nnc2ccccc21)c1ccc(F)cc1 (stereo not given) | -16 | 12 | 16 | 96* | -4 | -3 | 79*
CCN1C(=O)[C@H]2[C@H]3CN=C(SC)N3[C@@](C)(C(=O)OC)[C@H]2C1=O | 4 | 5 | -7 | x | 2 | -6 | x
O=C(C[n+]1cccc(/C=N/O)c1)NC(=O)Nc1ccccc1 | x | 5 | x | x | x | x | x
Cc1ccc(-c2nnc(-c3cccc(Br)c3)o2)cc1 | -5 | -208 | -249 | 5 | -7 | -48 | x
O=C(Nc1nc2c(s1)COc1ccccc1-2)c1cccs1 | 13 | -169 | -64 | 52 | 8 | x | x
CN1CCN(/N=C/c2ccc(N(c3ccccc3)c3ccccc3)cc2)CC1 | -43 | 90* | 97* | 105* | 38 | -16 | -17
O=C(Nc1nnc([C@@H]2C[C@H](O)[C@@H](CO)O2)s1)Nc1ccccc1C(F)(F)F | 6 | 5 | -1 | x | -11 | x | x
CC1(C)C(C=C(Cl)Cl)C1C(=O)Nc1ccc([N+](=O)[O-])cc1 (stereo not given) | x | x | x | 104* | x | x | 58
O=c1c2c(-c3ccccc3)csc2nc2c3ccccc3c(NCCN3CCOCC3)nn12 | -10 | -101 | 108* | 106* | -18 | 6 | -24
Cc1ccc2nsnc2c1NC(=O)c1ccc(-c2cc(Cl)ccc2Cl)o1 | -4 | 31 | 101* | 101* | 10 | 72* | 62
Cc1[nH]c2c(ccc3cccnc32)c1C | 1 | -73 | -64 | 24 | -3 | -11 | x
CCCc1cc(=O)[nH]c(Nc2ccc(N3CCCCC3)cc2)n1 | -4 | 10 | 21 | 107* | 7 | 5 | 94*
C[C@@H]1Cc2[nH][nH]c(=O)c2[C@H](c2ccc(Cl)cc2)O1 | x | -14 | x | x | x | x | x
CCOc1cc(C(c2c(C)[nH][nH]c2=O)c2c(C)[nH][nH]c2=O)ccc1OCc1ccc([N+](=O)[O-])cc1 | -2 | -2 | -3 | -7 | -34 | 10 | x
COc1cccc(N(C(=O)c2cnccn2)C(C(=O)NC2CCCCC2)c2ccc(Cl)cc2)c1 (stereo not given) | -2 | 13 | 7 | 16 | -8 | 0 | x
CCCOc1ccc(/C=N/NC(=S)Nc2ccccc2[N+](=O)[O-])c(O)c1 | x | x | x | 101* | x | x | 32
CCN(C(=O)COC(=O)CCOc1ccc(C(C)(C)C)cc1)c1c(N)n(Cc2ccccc2)c(=O)[nH]c1=O | -8 | 6 | 20 | x | 7 | 2 | x
Cc1ccc(-c2ccc(/C=C(\C#N)C(=O)Nc3cc(C)nn3-c3ccccc3)o2)cc1 | x | x | x | 104* | x | x | 89*
CCc1ccc(Nc2cc(=O)n(C3CCCCC3)c(=O)[nH]2)cc1 | 8 | -102 | -114 | 105* | 12 | -54 | 49
OC[C@@H]1[C@@H](c2ccc(Cl)cc2)C(c2ccccc2)=NN1c1ccccc1 | -6 | 11 | 19 | x | 22 | 7 | x
CC(=O)c1cc2c(cc1NC(=O)CN1CCN(c3ccc(F)cc3)CC1)OCO2 | 1 | 10 | 6 | 97* | -6 | 1 | 19
SMILES | KKLEB tox | HIF-2a inh | Peg3 prom inh | CHOP inh | CF NFkB block | MITF TRPM1 inh | CHOP confirm
COc1ccc(S(=O)(=O)NC(C)c2ccc3c(c2)OCCO3)cc1 (stereo not given) | -1 | -7 | -10 | x | -9 | x | x
N#CCC(=O)Nc1ccc(C(=O)OCC(=O)N2CCCC2=O)cc1 | -20 | 2 | -24 | x | 14 | 3 | x
O=C(Nc1ccc(-c2nc3ccccc3s2)cc1)C1=COCCO1 | -53* | 16 | 19 | 104* | -14 | 43 | 92*
CCc1ccc(CN/C=C/C(=O)c2ccc(Br)cc2)cc1 | 5 | -83 | -67 | 104* | -1 | -18 | -26
Clc1cccc(Cl)c1/C=N/Nc1c(Cl)cncc1Cl | 1 | 8 | 24 | 29 | -2 | 8 | x
Nc1c2nc(-c3ccccc3)[nH]c(=O)c2nc(=O)n1-c1ccccc1 | -25 | 22 | 18 | 103* | 5 | 2 | -6
COc1ccc(C(C(=O)NC2CCCCC2)N(C(=O)CCl)c2cccc(Cl)c2)cc1 (stereo not given) | -76* | 36 | 102* | 106* | 100* | 88* | 104*
CN=C1SC(CC(=O)Nc2ccccc2F)C(=O)N1/N=C/c1ccc(O)c(OC)c1 (stereo not given) | -7 | -33 | -28 | 22 | 7 | -17 | x
Cc1ccc(-c2nn(CC(=O)NCc3cc(-c4nn(C)c(=O)c5ccccc45)ccc3C)c(=O)c3ccccc23)cc1 | 8 | 2 | 70* | 106* | 0 | 82* | 93*
Cc1ccc(O)c(-c2cc(-c3ccccc3C)[nH]n2)c1 | 1 | -130 | -39 | 106* | -1 | 14 | 8
O=C(NC(Nc1nc2ccc([N+](=O)[O-])cc2s1)(C(F)(F)F)C(F)(F)F)c1ccccc1Cl | -53* | 15 | 65* | 97* | 45 | 75* | 125*
CCOC(=O)c1c(C)sc2c1N(C(=O)CCl)c1cc(Cl)ccc1S2 | -76* | 91* | 87* | x | 69* | 82* | -24
COc1ccccc1-c1cc(C(F)(F)F)nc(S(=O)(=O)CCCC(=O)NC(C)C)n1 | -94* | 90* | 113* | 112* | 88* | 86* | 117*
COc1cc(C(=O)O[C@H]2CC(C)=CC[C@@]3(C)CC[C@@](O)(C(C)C)[C@H]23)ccc1O | -17 | 20 | 26 | x | 8 | -14 | x
CN1CCc2c(sc(NC(=O)c3cc4cc([N+](=O)[O-])ccc4s3)c2C(N)=O)C1 | x | x | x | 101* | x | x | 132*
Cc1cccc2cc(C#N)c(NCCNS(=O)(=O)c3ccccc3)nc12 | -3 | 2 | 0 | 38 | 0 | -12 | x
CC(c1ccccc1F)n1cc(C(=O)NCCCc2nc3ccccc3[nH]2)nn1 (stereo not given) | 5 | 18 | 27 | 97* | -4 | -14 | 20
O=C(/C=C/c1ccccc1)N1CCOCC1 | 6 | -33 | -24 | x | -17 | -17 | x
Cc1ccc(COc2ccc(Br)cc2/C=N/O)cc1 | 0 | -200 | -250 | 110* | 4 | -52 | 104*
Cc1ccc(NC(=O)COc2ncnc3c(Cl)cc(Cl)cc23)cc1[N+](=O)[O-] | -1 | 13 | 18 | 104* | -14 | 5 | 4

Bioassay records deposited in PubChem by several laboratories.
